Values joined by “and” are separate entries in the source; they are usually repeats but may differ in a detail not shown here. Identical values can stand only once. Counter-ions that a name gives are not always drawn.
What was measured:
Experiment in all cases: Euclidean distance of Cell Painting phenotypic profile (signed KS, 77 features) to DMSO centroid (dimensionless distance); 5 or 10 uM (library dependent); higher = stronger phenotypic change vs DMSO (phenoactivity)
Conditions in all cases: 48 h
786-O = system: 786-O
Procedure, shortened: (§1)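 Phenoactivity is defined as the Euclidean distance from a compound profile to the median vehicle profile. Each profile comprised 77 Harmony features, scored as signed Kolmogorov-Smirnov statistics versus same-plate vehicle wells, then plate-position corrected, correlation-weighted and replicate-averaged at the top dose. Five cancer lines and one healthy fibroblast line were exposed to library compounds for 48 h at 10 or 5 uM (0.1% DMSO final).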

A549 = system: A549
Procedure, shortened: as §1

DU145 = system: DU145
Procedure, shortened: as §1

FB = system: FB
Procedure, shortened: as §1

HEPG2 = system: HEPG2
Procedure, shortened: as §1

OVCAR4 = system: OVCAR4
Procedure, shortened: as §1

| SMILES | Euclidean distance (786-O) | Euclidean distance (A549) | Euclidean distance (DU145) | Euclidean distance (FB) | Euclidean distance (HEPG2) | Euclidean distance (OVCAR4) |
| --- | --- | --- | --- | --- | --- | --- |
| C[C@@H](N)c1ccc(C(=O)Nc2ccnc3[nH]ccc23)cc1 | 1.87 | 3.06 | 3.16 | 3.73 | 2.26 | 2.05 |
| CC(C)NCC(O)COc1cccc2[nH]c3ccccc3c12 (configuration not stated) [Carazolol] | 1.27 | 0.789 | 1.12 | 0.974 | 1.07 | 1.31 |
| c1ccc(CN(CC2=NCCN2)c2ccccc2)cc1 [Antazoline HCl] | 1.19 | 0.647 | 0.893 | 1.02 | 0.685 | 1.02 |
| Cc1cn([C@@H]2C[C@@H](O)[C@H](CO)O2)c(=O)[nH]c1=O [Telbivudine] | 1.15 | 0.884 | 0.651 | 1.53 | 0.469 | 1.12 |
| CC1=CC(=O)c2ccccc2C1=O [Menadione] | 1.12 | 0.782 | 0.587 | 1.16 | 0.759 | 2.12 |
| COc1ccc(-c2cc(=O)c3c(O)cc(O)cc3o2)cc1O [Diosmetin] | 2.12 | 1.03 | 0.892 | 1.37 | 1.25 | 1.26 |
| CCN(CC)CC(=O)Oc1ccc(NC(C)=O)cc1 [Propacetamol hydrochloride] | 1.3 | 0.77 | 1.22 | 0.897 | 1.14 | 1.47 |
| Cc1ccc(=O)n(-c2ccccc2)c1 [Pirfenidone] | 1.25 | 0.718 | 1.64 | 0.845 | 0.297 | 1.38 |
| CN1[C@@H](CC(=O)c2ccccc2)CCC[C@H]1C[C@H](O)c1ccccc1 [Lobeline hydrochloride] | 1.09 | 0.739 | 1.56 | 1.44 | 0.499 | 1.16 |
| CC(=O)c1c(C)c2cnc(Nc3ccc(N4CCNCC4)cn3)nc2n(C2CCCC2)c1=O | 5.92 and 5.88 | 3.42 and 3.04 | 5.03 and 4.42 | 6.3 and 5.78 | 5.39 and 4.73 | 5.52 and 5.47 |
| C[C@]12CCC(=O)C=C1[C@@H]1C[C@@H]1[C@H]1[C@@H]3[C@@H]4C[C@@H]4[C@@]4(CCC(=O)O4)[C@@]3(C)CC[C@@H]12 [Drospirenone] | 0.972 | 0.987 | 0.866 | 0.787 | 0.612 | 0.995 |
| Nc1[nH]cnc2ncnc1-2 [Adenine sulfate] | 1.69 | 0.409 | 1.17 | 0.763 | 0.765 | 0.878 |
| COc1cc(N2CCC(N3CCN(C)CC3)CC2)ccc1Nc1ncc(Cl)c(Nc2ccccc2P(C)(C)=O)n1 | 1.49 | 2.29 | 2.68 | 4.2 | 1.51 | 1.74 |
| O=C(O)CCCC[C@@H]1CCSS1 (racemic) [Thioctic acid] | 1.09 | 0.518 | 1.41 | 0.755 | 0.413 | 0.684 |
| CCCCCCCCCCCCCCCCCCOCC(O)CO (configuration not stated) [Batyl alcohol] | 0.871 | 0.609 | 0.705 | 1.18 | 0.262 | 0.921 |
| N[C@@H](CCC(=O)N[C@@H](CS)C(=O)NCC(=O)O)C(=O)O [Glutathione] | 1.52 | 1.12 | 1.48 | 1.03 | 0.978 | 1.55 |
| Cc1nc(=O)c2cc(CN(C)c3ccc(C(=O)N[C@@H](CCC(=O)O)C(=O)O)s3)ccc2[nH]1 [Raltitrexed] | 1.96 | 2.87 | 0.703 | 0.633 | 2.39 | 2.76 |
| COc1ccc2c(c1)C(=O)N(CCc1ccc(S(=O)(=O)NC(=O)NC3CCCCC3)cc1)C(=O)C2(C)C [Gliquidone] | 1.02 | 0.773 | 1.03 | 1.06 | 3.11 | 0.973 |
| Nc1nc(Cl)nc2c1ncn2[C@@H]1O[C@H](CO)[C@@H](O)[C@@H]1F [Clofarabine] | 3.26 | 2.36 | 2.96 | 3.41 | 3.02 | 3.09 |
| O=C(c1c(F)ccc(NS(=O)(=O)N2CC[C@@H](F)C2)c1F)c1c[nH]c2ncc(-c3cnc(C4CC4)nc3)cc12 | 1.42 | 1.86 | 2.02 | 2.6 | 1.2 | 1.44 |
| Nc1cc(C(F)(F)F)c(-c2nc(N3CCOCC3)nc(N3CCOCC3)n2)cn1 [Bimiralisib (PQR309)] | 2.95 | 2.83 | 1.83 | 4.83 | 2.44 | 2.86 |
| COc1ccc2cc3[n+](cc2c1OC)CCc1cc2c(cc1-3)OCO2 [Berberine] | 1.31 | 1.85 | 0.876 | 1.96 | 1.57 | 1.4 |
| O=c1[nH]c(=O)n([C@H]2C[C@H](O)[C@@H](CO)O2)cc1C(F)(F)F [Trifluridine] | 2.89 | 3.28 | 2.74 | 1.07 | 3.56 | 2.85 |
| Cn1c(=O)c2c(ncn2CC(O)CO)n(C)c1=O (configuration not stated) [Dyphylline] | 1.02 | 0.909 | 0.59 | 1.07 | 1.05 | 1.59 |

| SMILES | Euclidean distance (786-O) | Euclidean distance (A549) | Euclidean distance (DU145) | Euclidean distance (FB) | Euclidean distance (HEPG2) | Euclidean distance (OVCAR4) |
| --- | --- | --- | --- | --- | --- | --- |
| Cc1c(Cl)cccc1Nc1ncccc1C(=O)O [Clonixin] | 0.846 | 1.1 | 1.6 | 1.11 | 0.606 | 0.98 |
| O=C(c1ccc(Nc2nccc(-c3cc4ccccc4s3)n2)cc1)N1CCC(N2CCCC2)CC1 [IKK-16 (IKK Inhibitor VII)] | 3.91 | 4.2 | 3.04 | 4.35 | 4.29 | 4.4 |
| O=C(Nc1cccnc1)N1CCC(Cc2cccc(Oc3ccc(C(F)(F)F)cn3)c2)CC1 | 0.844 | 1.34 | 0.774 | 0.825 | 1.94 | 0.736 |
| OCc1ccc(-c2ccc(-c3ccc(CO)s3)o2)s1 | 2.79 | 2.26 | 1.44 | 2.66 | 4.78 | 5.04 |
| O=C(Nc1ccc([N+](=O)[O-])cc1Cl)c1cc(Cl)ccc1O [Niclosamide] | 2.27 | 2.95 | 2.1 | 3.12 | 0.819 | 2.45 |
| Cc1ccc(C(C)C)c(O)c1 [Thymol] | 0.798 | 1.8 | 1.2 | 0.901 | 0.572 | 1.46 |
| CC(C)C(=O)Oc1ccc(CO)cc1[C@H](CCN(C(C)C)C(C)C)c1ccccc1 [Fesoterodine Fumarate] | 0.902 | 1.2 | 1.33 | 0.688 | 1.16 | 1.69 |
| O=C(O)C1=CO[C@@H](O[C@@H]2O[C@H](CO)[C@@H](O)[C@H](O)[C@H]2O)[C@@H]2C(CO)=CC[C@H]12 [Geniposidic acid] | 0.817 | 0.758 | 0.684 | 0.819 | 0.985 | 0.756 |
| Cc1ccc(Cl)c(Nc2ccccc2C(=O)O)c1Cl [Meclofenamate Sodium] | 1.09 | 1.34 | 1.66 | 1.48 | 0.74 | 1.94 |
| O=C(COc1ccc(C(=O)c2ccccc2)cc1)NC1CCN(Cc2ccccc2)CC1 [AdipoRon] | 0.958 | 0.958 | 0.661 | 0.817 | 1.11 | 0.793 |
| Cc1cc(F)c(Nc2ncnc3cc(OCc4ccccc4)ccc23)cc1O | 1.83 | 0.984 | 0.521 | 1.8 | 0.631 | 0.745 |
| NC(N)=Nc1nc(CSCC/C(N)=N/S(N)(=O)=O)cs1 [Famotidine] | 1.72 | 0.931 | 1.5 | 1.11 | 2.27 | 1.1 |
| CCCCCCCCCC(=O)N[C@H]1[C@H](Oc2c3cc4cc2Oc2ccc(cc2Cl)[C@@H](O[C@@H]2O[C@H](CO)[C@@H](O)[C@H](O)[C@H]2NC(C)=O)[C@@H]2NC(=O)[C@H](NC(=O)[C@@H]4NC(=O)[C@H]4NC(=O)[C@@H](Cc5ccc(c(Cl)c5)O3)NC(=O)[C@H](N)c3ccc(O)c(c3)Oc3cc(O)cc4c3)c3ccc(O)c(c3)-c3c(OC4O[C@H](CO)[C@@H](O)[C@H](O)[C@@H]4O)cc(O)cc3[C@@H](C(=O)O)NC2=O)O[C@H](CO)[C@@H](O)[C@@H]1O (some centres not stated) [Teicoplanin] | 1.09 | 1.18 | 0.773 | 0.777 | 1.39 | 1.07 |
| NS(=O)(=O)c1cc2c(cc1Cl)NC(C1CC3C=CC1C3)NS2(=O)=O (configuration not stated) [Cyclothiazide] | 1.37 | 0.917 | 0.711 | 1.07 | 0.641 | 2.44 |
| NS(=O)(=O)c1cc2c(cc1Cl)N=C(CSCc1ccccc1)NS2(=O)=O [Benzthiazide] | 1.33 | 1.17 | 1.06 | 1.18 | 1.62 | 1.62 |
| CC1=C(C(=O)OCCN(Cc2ccccc2)c2ccccc2)C(c2cccc([N+](=O)[O-])c2)C(P2(=O)OCC(C)(C)CO2)=C(C)N1 (configuration not stated) [Efonidipine] | 1.73 | 1.93 | 1.02 | 0.739 | 0.968 | 0.999 |
| Cc1nnc(C(C)C)n1C1C[C@H]2CC[C@@H](C1)N2CC[C@H](NC(=O)C1CCC(F)(F)CC1)c1ccccc1 (stereo in doubt) [Maraviroc] | 1.35 | 0.711 | 1.04 | 1.1 | 0.487 | 1.71 |
| CCCCS(=O)(=O)N[C@@H](Cc1ccc(OCCCCC2CCNCC2)cc1)C(=O)O [Tirofiban Hydrochloride] | 1 | 1.07 | 1.77 | 1.22 | 0.871 | 1.39 |
| Cc1nc2n(c(=O)c1CCN1CCC(c3noc4cc(F)ccc34)CC1)CCCC2 [Risperidone] | 1.21 | 0.71 | 0.723 | 1.08 | 0.51 | 0.674 |
| COc1ccc([C@@H]2CC(=O)c3c(O)cc(O)cc3O2)cc1O [Hesperetin] | 1.32 | 0.944 | 1.21 | 1.47 | 1.37 | 1.23 |
| Oc1c(Cl)cc(Cl)cc1Sc1cc(Cl)cc(Cl)c1O [Bithionol] | 0.758 | 0.588 | 0.524 | 0.97 | 1.02 | 1.23 |
| Cn1cc(-c2ccc3ncc(Cc4ccc5ncccc5c4)n3n2)cn1 | 1.26 | 0.825 | 0.747 | 0.784 | 1.92 | 1.31 |
| C#Cc1cccc(Nc2ncnc3cc(OCCOC)c(OCCOC)cc23)c1 [Erlotinib HCl (OSI-744)] | 1.55 | 1.87 | 1.94 | 1.57 | 0.884 | 2.37 |

Source: the supplement of paper PMC10127200
